Data published in the supplement of paper PMC6555819.

Columns and labels:
Test in all cases: PBM binding z-score (relative to random genomic background probes); higher = stronger binding; sequences stand for … in GC…GCGATTGACAGCGTAGAATGAAGG
[1] = system: FXR:RXRa (NR concentration 270 nM, RXRa partner concentration 90 nM)
Method in brief: (§1)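 Binding buffer was PBS pH 7.4 with 2% milk, 0.02% Triton X-100, 1 mM DTT, 0.2 mg/mL BSA and 0.4 mg/ml salmon testes DNA. In it, ligand-free nuclear receptor dimers were incubated 1 h on custom Agilent 4×180K protein-binding microarrays carrying double-stranded probes. Antibodies against each partner (one per run) detected binding, and z-scores were calculated against random background probes after regression normalization of scanned fluorescence.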

[2] = system: LXRa:RXRa (NR concentration 270 nM, RXRa partner concentration 90 nM)
Method in brief: as §1

[3] = system: LXRa homodimer (NR concentration 270 nM)
Method in brief: as §1

[4] = system: LXRb:RXRa (NR concentration 270 nM, RXRa partner concentration 90 nM)
Method in brief: as §1

[5] = system: LXRb homodimer (NR concentration 270 nM)
Method in brief: as §1

[6] = system: PPARa:RXRa (NR concentration 270 nM, RXRa partner concentration 90 nM)
Method in brief: as §1

[7] = system: PPARg:RXRa (NR concentration 180 nM, RXRa partner concentration 90 nM)
Method in brief: as §1

[8] = system: PPARg:RXRa 270nM:90nM, anti-RXR (NR concentration 270 nM, RXRa partner concentration 90 nM)
Method in brief: as §1

[9] = system: PPARg:RXRa 30nM:10nM, anti-RXR (NR concentration 30 nM, RXRa partner concentration 10 nM)
Method in brief: as §1

[10] = system: PPARg:RXRa 90nM:30nM, anti-RXR (NR concentration 90 nM, RXRa partner concentration 30 nM)
Method in brief: as §1

[11] = system: PPARg:RXRa DBDmut IVT, anti-RXR (DBD mutation: RXRa K156A/R161A, NR concentration 270 nM, RXRa partner concentration 90 nM)
Method in brief: as §1

[12] = system: PPARg:RXRa IVT, anti-PPARg (NR concentration 270 nM, RXRa partner concentration 90 nM)
Method in brief: as §1

[13] = system: PPARg DBDmut:RXRa IVT, anti-PPARg (DBD mutation: PPARg1 K132A/R137A, NR concentration 270 nM, RXRa partner concentration 90 nM)
Method in brief: as §1

[14] = system: PPARg DBDmut IVT, anti-PPARg (DBD mutation: PPARg1 K132A/R137A, NR concentration 270 nM)
Method in brief: as §1

[15] = system: PPARg homodimer (NR concentration 180 nM)
Method in brief: as §1

[16] = system: PXR:RXRa (NR concentration 270 nM, RXRa partner concentration 90 nM)
Method in brief: as §1

[17] = system: PXR homodimer (NR concentration 270 nM)
Method in brief: as §1

[18] = system: RARa:RXR (NR concentration 270 nM, RXRa partner concentration 90 nM)
Method in brief: as §1

[19] = system: RARa homodimer (NR concentration 270 nM)
Method in brief: as §1

[20] = system: RARb:RXRa (NR concentration 270 nM, RXRa partner concentration 90 nM)
Method in brief: as §1

| Sequence | PBM binding z-score [1] | PBM binding z-score [2] | PBM binding z-score [3] | PBM binding z-score [4] | PBM binding z-score [5] | PBM binding z-score [6] | PBM binding z-score [7] | PBM binding z-score [8] | PBM binding z-score [9] | PBM binding z-score [10] | PBM binding z-score [11] | PBM binding z-score [12] | PBM binding z-score [13] | PBM binding z-score [14] | PBM binding z-score [15] | PBM binding z-score [16] | PBM binding z-score [17] | PBM binding z-score [18] | PBM binding z-score [19] | PBM binding z-score [20] |
| --- | --- | --- | --- | --- | --- | --- | --- | --- | --- | --- | --- | --- | --- | --- | --- | --- | --- | --- | --- | --- |
| CCTATTAGTTGACCATCAGGGCAACCGAAGCTCG | 0.442 | 0.292 | 0.822 | 0.105 | 0.434 | 0.136 | 0.185 | 0.164 | -0.404 | 0.121 | 0.536 | 0.814 | 0.556 | 0.943 | 1.44 | 0.0854 | 0.589 | 0.0403 | 1.51 | 1.07 |
| CCTACTGGGCCCTTCAGAGGTCATTGATCATATG | 2.3 | 3.83 | 5.02 | 3.34 | 0.134 | 3.32 | 0.503 | 1.95 | 0.162 | 0.866 | 0.668 | 1.66 | -0.729 | -0.628 | 3.64 | 4.97 | 1.92 | 4.84 | 0.707 | 2.58 |
| CCTCGGAGGACAGATGGTCAGAGCTGTCCGCTTT | -0.143 | -0.35 | -0.187 | -0.927 | -0.896 | -0.597 | -0.644 | -0.669 | -1.17 | -0.907 | -0.386 | -0.558 | -1 | -1.4 | 0.238 | -0.384 | -0.503 | -0.309 | -0.685 | 0.479 |
| CTACCAAGGTGAACATGGTCGTTGATTACTATTC | 0.63 | 0.673 | -0.0625 | 1.05 | -0.345 | 1.73 | 0.829 | 0.843 | 0.0499 | 0.359 | 2.77 | 2.62 | 0.872 | -0.0867 | 0.593 | 0.435 | -0.201 | 1.12 | 0.284 | 1.66 |
| CAAACTAGGTCACGAACGGTCAAAGTCGAATGAC | 5.85 | 7.42 | 4.34 | 5.78 | 1.18 | 5.62 | 9.57 | 8.01 | 5.99 | 7.93 | 8.77 | 9.13 | 8.12 | 6.44 | 4.03 | 3.71 | 0.663 | 4.05 | 2.03 | 4.7 |
| ATCGAAACGTCGAGGTGAGTATAGAGAAAGGGAA | -0.226 | -0.343 | -0.626 | -0.525 | -0.471 | -0.00336 | 0.304 | -0.503 | 0.3 | -0.335 | -1 | 0.225 | 0.306 | 0.714 | -0.637 | -0.126 | -0.0991 | 0.0247 | -0.11 | 0.508 |
| TCGAGTAGGTTAGGGGCATTCAGAATGGCGTCGA | 0.42 | 0.257 | -0.31 | 0.672 | -0.239 | 1.39 | 0.676 | 1.98 | 1.13 | 1.76 | 1.95 | 1.44 | -0.138 | -0.987 | 1.13 | 0.245 | 0.264 | 0.141 | -0.19 | 1.13 |
| ACTATTTGTTGAGACGAGGGCAACCGATAGGTTG | 0.374 | 0.535 | 0.28 | 0.453 | 0.762 | 0.255 | 0.623 | 0.216 | 0.23 | 0.0132 | 0.443 | 0.881 | 1.52 | 1.09 | 0.629 | 0.581 | 0.979 | 0.391 | 0.779 | 1.07 |
| GCTATTAGTAGAAAGGGCAACCGAATGATTCTCG | -0.219 | 0.182 | -0.00158 | 0.187 | -0.195 | 1.42 | 2.17 | 3.71 | 1.81 | 3.54 | 0.164 | 0.803 | 0.319 | 0.449 | 1.28 | 0.256 | -0.0739 | 0.703 | 1.09 | 1.96 |
| TCTGCTAGCTCAGTTGGTCAGCTAACGAGCTGCC | -1.44 | -1.29 | -1.01 | -1.04 | -0.714 | -0.45 | -1.22 | 0.0147 | 0.674 | 0.449 | 0.435 | 0.0097 | -0.882 | -0.216 | -1.73 | -0.874 | -1.69 | -0.998 | -2.24 | -0.575 |
| TCTTGTAGATCAAAGGTTAAGATAGCCGAAGCCT | 1.76 | 2.11 | 0.243 | 2.23 | 0.104 | 4.83 | 8.74 | 8.06 | 8.48 | 9.71 | 2.14 | 4.36 | 0.743 | 0.848 | 2.49 | 2.29 | -0.253 | 3.37 | 0.787 | 1.98 |
| CCTACTGGGCCAAAAGTCATTGATTCCAATGCTC | -0.29 | 0.0265 | -0.0792 | 0.111 | -0.713 | 3.54 | 7.06 | 7.89 | 8.84 | 9.3 | 4.9 | 4.42 | -0.0689 | -0.159 | 0.216 | -0.153 | -0.589 | 0.273 | 0.25 | 0.447 |
| CCTTACGGGTCACCCCAGGTTATAGCATCGGAGT | 5.74 | 6.63 | 1.25 | 4.43 | -0.027 | 5.01 | 4.23 | 4.51 | 1.22 | 3.1 | 1.58 | 3.6 | 0.299 | -0.0802 | 2.12 | 5.4 | 0.158 | 4.43 | 0.572 | 3.79 |
| TCACACAGGTGAAGGTAACTCAGGTACGCAGTCG | 0.851 | 2.02 | -0.228 | 1 | -0.466 | 1.32 | 1.14 | 1.81 | 2.94 | 2.66 | 2.55 | 1.69 | 0.51 | -0.435 | -0.0155 | 0.559 | -0.0288 | 0.898 | 0.414 | 1.15 |
